For the test, the system named is PRMT1 (protein arginine N-methyltransferase 1). The experiment in a line: small molecules binding arginine methyltransferase PRMT1 – biochemical, small-molecule microarray, 635 nm fluorescence, primary screen (AID 1088). The settings on record: higher = more signal.
`CCCNC(=O)[C@@]1(Sc2ccc(C)cc2)CC(=O)N(Cc2ccccc2Cl)[C@@H]1c1ccc(CO)cc1`: the composite z-score was 1.33.
Compound `C[C@H]1COC(=O)[C@H](Cc2ccccc2)NC(=O)[C@@H](C)COC(=O)[C@H](Cc2ccccc2)NC1=O` displayed a composite z-score of 1.57.
`CC(C)N1CC=CC23O[C@@H]4/C=C\CCCOC(=O)C4[C@H]2C(=O)N(CCO)[C@@H]3C1=O` (stereo partly specified) had a composite z-score of 0.885.
For `COC(=O)[C@@]1(Cc2ccc(OC)cc2)[C@H]2c3cc(C(=O)N(C)C)n(CCc4ccc(OC)c(Br)c4)c3C[C@H]2CN1C(=O)c1ccccc1`, the composite z-score came to 1.17.
The figure for `COCCOC(=O)N1C(=O)[C@@]2(c3cc(C#CCCO)ccc31)[C@H](c1ccc(O)cc1)N1[C@H](c3ccccc3)[C@H](c3ccccc3)OC(=O)[C@H]1[C@@H]2C(=O)Nc1nc2ccccc2s1` is 1.55.
`C=CC[C@]1(C(=O)N2CCCCC2)N=C(c2ccc(OCCCO)cc2)O[C@H]1c1ccccc1N=[N+]=[N-]` gave a composite z-score of 1.58.
In the case of `CCCC=C(CCC)[C@@H](NS(=O)(=O)c1cccc(C(F)(F)F)c1)c1ccc(C(=O)OC)cc1`, the composite z-score came out at 0.133.
In the case of `COc1ccc([Si](C)(C)[C@@H]2[C@@H](CC(=O)N(CCO)Cc3ccccc3)O[C@]3(C(=O)N(Cc4cccc(N5CCC5=O)c4)c4ccccc43)[C@H]2C)cc1`, the composite z-score was 1.56.
Regarding `COc1cc([C@@H]2N[C@H](C(=O)O)Cc3c2[nH]c2ccccc32)cc(OC)c1OC`, the composite z-score was -0.504.
`COCC(=C=CC[C@H](O)c1ccc(OCCO)cc1)C[C@H](O)c1ccccn1`: the composite z-score was determined as 0.546.
Turning to `COCCOC(=O)N1C(=O)[C@@]2(c3cc(C#CC4(O)CCCCCC4)ccc31)[C@H](C(=O)N1CCCCCCC1)[C@H]1C(=O)O[C@H](c3ccccc3)[C@H](c3ccccc3)N1[C@@H]2c1ccc(O)cc1`, the composite z-score amounted to 1.56.
For the compound `C=CCC(OC(C)=O)[C@@H]1[C@@H](N(Cc2cc3ccccc3o2)C(=O)c2ccc(C)cc2)c2cc(OCCCO)ccc2N1C(=O)c1ccc2ccccc2n1` (stereo partly specified), the composite z-score came to 0.207.
The compound `C=C(COC)C(=O)CC[C@H](OC(=O)c1ccccc1-c1ccccc1C(=O)O)c1cccc(OCCO)c1` gave a composite z-score of 1.54.
`CC(C)[Si](OCC[C@H]1O[C@]2(C(=O)N(Cc3ccccc3)c3ccccc32)[C@@H](C)[C@@H]1[Si](C)(C)O)(C(C)C)C(C)C` registered a composite z-score of 0.489.
For the compound `CO[C@H]1COC(=O)CC=C[C@H](C)[C@@H](OC)COC(=O)CC=C[C@@H]1C`, the composite z-score is 0.656.
`COCCOC(=O)N1C(=O)[C@@]2(c3cc(C#CC4=CCCCC4)ccc31)[C@H](C(=O)NC[C@H](O)c1ccccc1)[C@H]1C(=O)O[C@H](c3ccccc3)[C@H](c3ccccc3)N1[C@@H]2c1ccccc1OCCO`: the composite z-score is 1.56.
On to `COc1cc2c(cc1OC)CN(C(=O)[C@H]1[C@@H]3C(=O)O[C@@H](c4ccccc4)[C@@H](c4ccccc4)N3[C@@H](c3ccc(O)cc3)[C@]13C(=O)Nc1ccc(C#CC4(O)CCCCCC4)cc13)CC2`, for which the composite z-score was 1.41.
The figure for `CN(C)C(=O)[C@@]1(Cc2ccccc2N=[N+]=[N-])N=C(c2ccc(OCCCO)cc2)O[C@H]1c1ccccc1CN=[N+]=[N-]` is 1.56.
Regarding `CO[C@H]1COC(=O)[C@@H](C)COC(=O)[C@H](Cc2ccccc2)NC(=O)CC=C[C@H]1C`, the composite z-score turned out to be 0.525.
On to `CC(=O)NCCCC[C@@H]1NC(=O)[C@H]2C[C@@H](C(=O)NCCCCCCN(C)C)[C@@H](c3cccc(OCCO)c3)N2C1=O`, for which the composite z-score stood at 1.53.
The figure for `C=CCC(OC(C)=O)[C@@H]1[C@@H](N(Cc2ccc(-c3ccccc3)cc2)C(=O)c2ccc(-c3ccccc3)cc2)c2cc(OCCCO)ccc2N1C(=O)Cc1ccc(OC)cc1` (stereo partly specified) is -0.22.
In the case of `COCCCNC(=O)[C@@H]1c2ccccc2C(=O)N(CC23CC4CC(CC(C4)C2)C3)[C@H]1c1ccc(CO)cc1` it was 1.49; in that of `C=CCN1C(=O)[C@]2(O[C@H](CCn3cc(CCO)nn3)[C@@H]([Si](C)(C)c3ccc(OC)cc3)[C@@H]2C)c2cc(NC(=O)c3ccc(OC)cc3)ccc21`, 1.25.
In the case of `C=C(CCCC)/C(=C/C[C@@H](OC(=O)c1ccncc1)c1ccc(CO)o1)c1cnc2ccccc2c1` it was 1.54.
For the compound `COC(=O)Cn1c(C(=O)N2CCCC2)cc2c1C[C@H]1CN(C(=O)c3ccccc3)[C@@](Cc3ccc(OC)cc3)(C(=O)OC)[C@@H]21`, the composite z-score was -0.709.
In the case of `C=C(CCCC)C(=O)CC[C@@H](OC(C)=O)c1ccccc1OCCO` it was 0.0077.
In turn, `CCOC(=O)C[C@H]1[C@H](OC(=O)c2cc3ccccc3oc2=O)[C@@H](NC(=O)C2CCCCC2)c2cc(OCCCO)ccc2N1C(=O)c1ccc2ccccc2n1` had a composite z-score of 1.06.
In the case of `COC(=O)C(CC#Cc1ccc2c(c1)[C@]1(C(=O)N2)[C@H](C(=O)N2CCCCCCC2)[C@H]2C(=O)O[C@H](c3ccccc3)[C@H](c3ccccc3)N2[C@@H]1c1ccc(O)cc1)C(=O)OC` it was -1.19; in that of `C=C[C@H](OC)[C@@H](OC(=O)Nc1ccc(SC)cc1)c1ccc(O)c(F)c1`, 1.22; in that of `O=C1O[C@@H](c2ccccc2)[C@@H](c2ccccc2)N2[C@@H](c3ccc(OCCO)cc3)[C@]3(C(=O)Nc4ccc(C#CCCO)cc43)[C@@H](C(=O)N3CCN(c4ncccn4)CC3)[C@H]12`, 1.54.
`C=CCC(OC(C)=O)[C@@H]1[C@@H](N(Cc2cccc3ccccc23)C(=O)Cc2ccc(F)cc2)c2cc(OCCCO)ccc2N1C(=O)Cc1ccc2ccccc2c1` (stereo partly specified) came in with a composite z-score of 0.204.
In the case of `O=C1O[C@@H](c2ccccc2)[C@@H](c2ccccc2)N2[C@@H](c3ccc(O)cc3)[C@]3(C(=O)Nc4ccc(C#CC5(O)CCCCCC5)cc43)[C@@H](C(=O)Nc3nc4ccccc4s3)[C@H]12` it was 1.54; in that of `C#CCCCON=C1C[C@@H](O)[C@@H](O)[C@@H]2[C@@H]3C(=O)N(Cc4ccc5c(c4)OCO5)C(=O)[C@@H]3CC[C@@H]12`, 0.652; in that of `O=C1O[C@H](c2ccccc2)[C@H](c2ccccc2)N2[C@H]1[C@@H](C(=O)NC[C@H](O)c1ccccc1)[C@]1(C(=O)Nc3ccc(C#CC4(O)CCCCCC4)cc31)[C@H]2c1ccc(OCCO)cc1`, 1.32.
In turn, `CCOC(=O)C1=C[C@@H](c2ccccc2)N(S(=O)(=O)c2ccc(C)cc2)[C@H]1c1ccc(F)cc1` registered a composite z-score of 1.56.
The figure for `O=[N+]([O-])c1ccc(C[n+]2ccc3ccc(O)cc3c2)o1` is 0.536.

For the origin of these results see PubChem BioAssay.
